# PMC11062922 (Nature Chemical Biology, 2023)
# Like-named read-outs stand apart in the source and are kept apart here.
# Legend:
# Set-up in all cases: species or system human, MV4-11 + K-562 + COLO205 + SK-N-BE2 + OVCAR-8
# CLK1 = settings: read-out: apparent Kd; compound concentrations: 100 nM and 1000 nM (sheet 'Samples'), CATDS: 4.8485832065687497E-2; n = 1
# CLK4 = settings: read-out: apparent Kd; compound concentrations: 100 nM and 1000 nM (sheet 'Samples'), CATDS: 5.2281896734728002E-2; n = 1
# CSNK1D = settings: read-out: apparent Kd, n = 1
# CSNK1E = settings: read-out: apparent Kd, n = 1
# EIF2AK1 = settings: read-out: apparent Kd; compound concentrations: 100 nM and 1000 nM (sheet 'Samples'), CATDS: 4.8293070245640599E-2; n = 1
# FER = settings: read-out: apparent Kd; compound concentrations: 100 nM and 1000 nM (sheet 'Samples'), CATDS: 4.7949039435888803E-2; n = 1
# GAK = settings: read-out: apparent Kd; compound concentrations: 100 nM and 1000 nM (sheet 'Samples'), CATDS: 0.152402490696291; n = 1
# IGF1R = settings: read-out: apparent Kd; compound concentrations: 100 nM and 1000 nM (sheet 'Samples'), CATDS: 5.4863623433827502E-2; n = 1
# INSR = settings: read-out: apparent Kd; compound concentrations: 100 nM and 1000 nM (sheet 'Samples'), CATDS: 6.5997959622395005E-2; n = 1
# MAPK10 = settings: read-out: apparent Kd; compound concentrations: 100 nM and 1000 nM (sheet 'Samples'), CATDS: 0.16896566157677501; n = 1
# MAPK8 = settings: read-out: apparent Kd; compound concentrations: 100 nM and 1000 nM (sheet 'Samples'), CATDS: 0.131985587437009; n = 1
# MAPK9 = settings: read-out: apparent Kd; compound concentrations: 100 nM and 1000 nM (sheet 'Samples'), CATDS: 0.113022620554471; n = 1
# PTK2B = settings: read-out: apparent Kd; compound concentrations: 100 nM and 1000 nM (sheet 'Samples'), CATDS: 8.3393690442652907E-2; n = 1
# TNK1 = settings: read-out: apparent Kd; compound concentrations: 100 nM and 1000 nM (sheet 'Samples'), CATDS: 0.131122015547642; n = 1
# TTK = settings: read-out: apparent Kd; compound concentrations: 100 nM and 1000 nM (sheet 'Samples'), CATDS: 6.1430797612991001E-2; n = 1
# CDK7 = settings: read-out: apparent Kd; compound concentrations:100 nM and 1000 nM (sheet 'Samples'); n = 1
# ERCC2 = settings: read-out: apparent Kd; compound concentrations:100 nM and 1000 nM (sheet 'Samples'); n = 1
# GSK3A = settings: read-out: apparent Kd; compound concentrations:100 nM and 1000 nM (sheet 'Samples'); n = 1
# GSK3B = settings: read-out: apparent Kd; compound concentrations:100 nM and 1000 nM (sheet 'Samples'); n = 1
# PAK6 = settings: read-out: apparent Kd; compound concentrations:100 nM and 1000 nM (sheet 'Samples'); n = 1
# PKN1 = settings: read-out: apparent Kd; compound concentrations:100 nM and 1000 nM (sheet 'Samples'); n = 1
# PRKCA = settings: read-out: apparent Kd, n = 1
# PRKCB = settings: read-out: apparent Kd; compound concentrations:100 nM and 1000 nM (sheet 'Samples'); n = 1
# PRKCD = settings: read-out: apparent Kd; compound concentrations:100 nM and 1000 nM (sheet 'Samples'); n = 1
# PRKCQ = settings: read-out: apparent Kd; compound concentrations:100 nM and 1000 nM (sheet 'Samples'); n = 1
# RPS6KA6 = settings: read-out: apparent Kd; compound concentrations:100 nM and 1000 nM (sheet 'Samples'); n = 1
# CIT = settings: read-out: apparent Kd; compound concentrations:100 nM and 1000 nM (sheet 'Samples'); n = 1
# CSNK1A1 = settings: read-out: apparent Kd; compound concentrations:100 nM and 1000 nM (sheet 'Samples'); n = 1
# DDR1 = settings: read-out: apparent Kd; compound concentrations:100 nM and 1000 nM (sheet 'Samples'); n = 1
# MAPK11 = settings: read-out: apparent Kd; compound concentrations:100 nM and 1000 nM (sheet 'Samples'); n = 1
# MAPKAPK2 = settings: read-out: apparent Kd; compound concentrations:100 nM and 1000 nM (sheet 'Samples'); n = 1
# NLK = settings: read-out: apparent Kd; compound concentrations:100 nM and 1000 nM (sheet 'Samples'); n = 1
# PRKD2 = settings: read-out: apparent Kd; compound concentrations:100 nM and 1000 nM (sheet 'Samples'); n = 1
# PRKD3 = settings: read-out: apparent Kd; compound concentrations:100 nM and 1000 nM (sheet 'Samples'); n = 1
# RIPK2 = settings: read-out: apparent Kd; compound concentrations:100 nM and 1000 nM (sheet 'Samples'); n = 1
# SIK3 = settings: read-out: apparent Kd; compound concentrations:100 nM and 1000 nM (sheet 'Samples'); n = 1
# TNIK = settings: read-out: apparent Kd; compound concentrations:100 nM and 1000 nM (sheet 'Samples'); n = 1
# [1] = compound concentrations:100 nM and 1000 nM (sheet 'Samples')
structure (smiles),measurement,setting,value
CCCN1CCC(c2ccc(Nc3nc(Nc4cc(F)ccc4C(N)=O)c4cc[nH]c4n3)c(OC)c2)CC1 [GSK1326255A],potency estimated from few doses,CLK1,1210 nM
same,potency estimated from few doses,CLK4,912 nM
same,potency estimated from few doses,"CSNK1D; compound concentrations: 100 nM and 1000 nM (sheet 'Samples'), CATDS: 4.52776824202724E-2",1610 nM
same,potency estimated from few doses,"CSNK1E; compound concentrations: 100 nM and 1000 nM (sheet 'Samples'), CATDS: 4.2697744465197598E-2",2150 nM
same,potency estimated from few doses,EIF2AK1,1230 nM
same,potency estimated from few doses,FER,1260 nM
same,potency estimated from few doses,GAK,82.5 nM
same,potency estimated from few doses,IGF1R,775 nM
same,potency estimated from few doses,INSR,449 nM
same,potency estimated from few doses,MAPK10,70.3 nM
same,potency estimated from few doses,MAPK8,104 nM
same,potency estimated from few doses,MAPK9,137 nM
same,potency estimated from few doses,PTK2B,253 nM
same,potency estimated from few doses,TNK1,106 nM
same,potency estimated from few doses,TTK,548 nM
CN(C)C[C@H]1CCn2c(c(C3=C(c4cn(C)c5ccccc45)C(=O)NC3=O)c3ccccc32)C1 [RO0320432-000],potency estimated from few doses,CDK7,1010 nM
same,potency estimated from few doses,ERCC2,821 nM
same,potency estimated from few doses,GSK3A,530 nM
same,potency estimated from few doses,GSK3B,299 nM
same,potency estimated from few doses,PAK6,1540 nM
same,potency estimated from few doses,PKN1,1400 nM
same,potency estimated from few doses,"PRKCA; compound concentrations: 100 nM and 1000 nM (sheet 'Samples'), CATDS: 0.33942301458254898",18.6 nM
same,potency estimated from few doses,PRKCB,66.4 nM
same,potency estimated from few doses,PRKCD,27.1 nM
same,potency estimated from few doses,PRKCQ,122 nM
same,potency estimated from few doses,RPS6KA6,311 nM
Cl.Nc1nccc(-c2c(-c3ccc(F)cc3)ncn2C2CCNCC2)n1 [SB-220025-A],potency estimated from few doses,CIT,815 nM
same,potency estimated from few doses,CSNK1A1,19.8 nM
same,potency estimated from few doses,CSNK1D; [1],1.63 nM
same,potency estimated from few doses,CSNK1E; [1],2.51 nM
same,potency estimated from few doses,DDR1,1350 nM
same,potency estimated from few doses,MAPK11,689 nM
same,potency estimated from few doses,MAPKAPK2,3.23 nM
same,potency estimated from few doses,NLK,324 nM
same,potency estimated from few doses,PRKCA; [1],2370 nM
same,potency estimated from few doses,PRKD2,956 nM
same,potency estimated from few doses,PRKD3,1420 nM
same,potency estimated from few doses,RIPK2,68.3 nM
same,potency estimated from few doses,SIK3,1140 nM
same,potency estimated from few doses,TNIK,1610 nM
